AMA1-RON2 inh = disrupts binding of P. falciparum AMA1 to RON2. AID 720542. AlphaScreen AMA1-biotinylated RON2 peptide binding. 360,000 compounds, 0.2% hits. Potency, µM (highest dose often 58.2 µM), for inactives: at the highest dose activity change, negative = inhibition, usual class: inhibitors; active = well fitted inhibition curve with a large enough effect; inconclusive = small, poorly fitted or top-dose-only effect; inactive = no such curve, though single readings can be large or run the other way;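 also: potency is read from the fitted curve at half-maximal effect; 0% = vehicle wells and -100% = peptide control; nearly all actives have a fitted effect of over 45% in size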
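AMA1 (3D7) with his tag at 25 nM final met compounds first, then biotinylated RON2 peptide at 25 nM; detection used donor plus acceptor beads, 10 µg/mL apiece, read by AlphaScreen after 30 min at room temperature.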
Lassa entry inh = inhibitors of Lassa virus binding or cell entry | Lassa virus pseudotype entry inhibition, cell reporter | Potency, µM (titrated, usually from 37.9 µM), without a hit: at the top dose activity change, negative = inhibition, most hits filed as inhibitors | 300,000 compounds, 1.2% hits; calls by dose curve; tested in HEK293 cells; also: potency is read from the fitted curve at half-maximal effect; % is scaled to controls: 0 for no effect and ±100 for the full control effect; nearly all actives have a fitted effect of over 50% in size
Shiga toxin inh = Shiga toxin inhibition. inhibition, % at 38.7 µM. 290,000 compounds, 9.2% hits. Vero cells, Shiga toxin protein synthesis inhibition reporter; in the data active = inhibition mostly above about 28%, no sharp cut-off; inactive = mostly below about 43%; also: 0% is about no effect
Cycloheximide cs = counter-screen hit for Shiga toxin inhibitors, cycloheximide; cell reporter, cycloheximide protein synthesis inhibition counterscreen; max response, %; 300,000 compounds, 12% hits; in the data active = max response mostly above about 13%, no sharp cut-off; inactive = mostly below about 14%; also: read at 38.3 µM for the half of the compounds with a filed dose; 0% is about no effect
Marburg entry inh = inhibitors of Marburg virus binding or cell entry | Marburg virus pseudotyped entry inhibition, cell reporter | Potency, µM (titrated, usually from 37.8 µM), without a hit: top-dose activity change, negative = inhibition, usual class: inhibitors | 300,000 compounds, 1.8% hits; calls by dose curve; tested in HEK293 cells; also: potency is read from the fitted curve at half-maximal effect; % is scaled to controls: 0 for no effect and ±100 for the full control effect
Starred values were filed as active, the others as inactive; ? = inconclusive; / = no result shown; [ ] = remark or other dose. Shown is part of a subset that was picked to be rich in hits.

SMILES	AMA1-RON2 inh	Lassa entry inh	Shiga toxin inh	Cycloheximide cs	Marburg entry inh
CN(Cc1ccon1)C(=O)CCc1nnc(CCCCc2ccccc2)o1	-6%	-4%[46.1 µM]	-10	-1	5%[46.1 µM]
Cc1ccccc1Oc1ncnc2oc(-c3ccccc3)cc12	-3%	-7%	11	-2	11%
COc1ccc(-n2nnnc2SCC(=O)Nc2c(C)n[nH]c2C)cc1	16%	-12%	/	/	-37%
S=c1nc(-c2ccccc2)oc2c1CCCC2	-7%	?	95*	60*	0%
CC(C)CN(C(=O)CN(C)CC(=O)Nc1ccc(Cl)c(C(F)(F)F)c1)c1c(N)n(CC(C)C)c(=O)[nH]c1=O	28%	-23%[46.1 µM]	/	/	-18%[46.1 µM]
Nc1ccc(C(=O)N2CCN(S(=O)(=O)c3ccc4c(c3)OCCO4)CC2)cc1[N+](=O)[O-]	-6%	?	-32	-4	-6%
CC1=C(C(=O)N(C(C)C)C(C)C)CC(CC(=O)NCCN2CCOCC2)C(=O)N1Cc1ccc(C(C)(C)C)cc1 (stereo not given)	11%	/	/	/	/
CN(C)c1cccc2c(S(=O)(=O)N3CCCC3)cccc12	44%	/	27	34*	/
Cc1occc1C(=O)Nc1nnc(C(F)(F)F)s1	-1%	43%	5	8	-4%
CCN(CC)c1ccc(NC(=S)Nc2ccc(F)cc2)cc1	32µM*	-10%	48*	27*	?
c1ccc(-c2nccc(-c3ccc4c(c3)OCO4)n2)cc1	6%	4%[46.1 µM]	70*	55*	1%[46.1 µM]
CCc1nn(CC(=O)NCCc2ccc(SC)cc2)c(=O)c2cc3sccc3n12	/	/	/	/	-17%[46.1 µM]
CCc1ccc(NC(=S)Nc2ccc3cn[nH]c3c2)cc1	30%	?	50*	14	?
CC1(C)CC(CC(=O)Nc2nccs2)(c2ccccc2)CCO1 (stereo not given)	14%	19%	-14	-5	4%
O=C(NC1CCSC1=O)c1ccccc1 (stereo not given)	2%	-3%	-17	1	?
COc1ccc(CCN(Cc2cc3cccc(C)c3n3nnnc23)C(=O)c2ccncc2)cc1OC	/	/	-12	-2	/
CC(=O)c1cccc(NC(=O)c2c(-c3c(F)cccc3Cl)noc2C)c1	-2%	?	/	/	1%
O=c1[nH]c(CSc2ccccn2)nc2c1cnn2-c1ccccc1	-4%[2.32 µM]	1%	31*	15	20%
CCN(CC)CCOC(=O)C(Cc1ccco1)Cc1cccc2ccccc12 (stereo not given)	25µM*	?	/	/	?
COC(C)(C)[C@@H](O)COc1c2ccoc2cc2oc(=O)ccc12	0%	/	/	/	/
CCCCCCCCN1C(=O)[C@H](CC(=O)NCc2ccccc2)C[C@@]2(C(=O)OC)CCCCC=C12	1%	/	/	/	/
NC(=O)c1ccsc1NC(=O)COC(=O)c1cccnc1Cl	15%	15%	/	/	5%
Cc1ccc(S(=O)(=O)N2CCC(C(=O)N3CCC3)CC2)cc1	1%	-1%[46.1 µM]	67*	45*	3%[46.1 µM]
CC(C)(C)OC(=O)N1CCC(c2c(C(=O)NCCN3CCOCC3)cnn2-c2ccc(F)cc2)CC1	/	-11%[46.1 µM]	/	/	/
CCOC(=O)N1CCC(N2C(=O)c3ccccc3C2Nc2ccc3c(c2)OCCO3)CC1 (stereo not given)	-22%	/	128*	161*	/
SMILES	AMA1-RON2 inh	Lassa entry inh	Shiga toxin inh	Cycloheximide cs	Marburg entry inh
COc1cccc(NC(=O)C2(C)CCN2C(=O)Cc2cccc3ccccc23)c1 (stereo not given)	-6%	/	/	/	/
COc1ccc(CN(C(=S)Nc2ccccc2)C2CC(=O)N(c3ccc(F)cc3)C2=O)cc1 (stereo not given)	-5%	-11%	35	31*	?
Cc1ccc(NC(=O)NCCCN2CCCC2=O)cc1C	5%	/	33	11	/
CCOC(=O)c1csc(NC(=O)C2=COCCO2)n1	13%	/	63*	41*	/
Fc1ccc(NC(=S)Nc2ccccc2Cl)cc1	-15%	?	-8	5	9%[46.1 µM]
CCCCc1ccc(NC(=O)N2CCNC(=O)C2CC(=O)Nc2ccsc2C(=O)OC)cc1 (stereo not given)	1%	-15%	-9	0	0%
Cc1occc1C(=O)N1CCN(S(=O)(=O)c2ccccc2)CC1	-20%	2%	26	7	28%
CC(NC(=O)Nc1ccc(F)cc1)c1ccc2c(c1)OCO2 (stereo not given)	-2%	/	-2	15	/
COc1ccc(/C=C2\CCCC(C(=O)C(F)(F)F)=C2O)cc1OC	/	/	76	20*	/
CCC(C)c1ccc(NC(=S)Nc2ccc(OC)cc2C)cc1 (stereo not given)	2%	3%	62*	30*	?
COc1ccccc1-c1nnn(C/C(N)=N/O)n1	-23%	-10%	-15	-2	?
COc1cc(/C=C2\CCC/C(=C\c3ccc(O)c(OC)c3)C2=O)ccc1O	-8%	?	76*	42*	?
N/C(=N\OC(=O)c1ccccc1F)c1cccc([N+](=O)[O-])c1	1%	/	56*	39*	/
CC(C)=Cc1cccc2[nH]c(O)c(N=Nc3ccc(S(N)(=O)=O)cc3)c12	/	4µM*	/	/	/
CC(C)C/C=C1\CCc2c([nH]c3ccccc23)C1=O	17%	0%[46.1 µM]	88*	46*	11%[46.1 µM]
c1ccc(-c2noc(C34CC5CC(CC(C5)C3)C4)n2)nc1	6%	?	100*	34*	-9%[46.1 µM]
COc1ccc(/C=C/c2cc(O)cc(OC3OC(CO)C(O)C(O)C3O)c2)cc1 (stereo not given)	0%	/	/	/	/
O=C(CCS(=O)(=O)c1ccccc1)Nc1nc2cc3c(cc2s1)OCO3	-5%	-11%[46.1 µM]	55	34*	-3%[46.1 µM]
CCCC(=O)Nc1ccc(NC(=O)C2CC2)cn1	1%	26%	17	26*	-3%
CSc1cccc(NC(=S)N2CCC(c3ccccc3)C2)c1 (stereo not given)	28%	?	50*	20*	?
N#Cc1ccccc1OCCCN1CCC(Cc2ccccc2)CC1	4%	/	-3	-4	/
O=C(c1ccc(-c2cccc(C(F)(F)F)c2)o1)N1CCOCC1	-5%	-13%	74*	37*	?
O=C1C(=O)N(CCCN2CCOCC2)C(c2cccs2)/C1=C(/O)c1ccc2c(c1)OCO2 (stereo not given)	/	/	16	29*	/
COc1ccc(C2c3ccc4ccccc4c3Oc3ncn(CCCN(C)C)c(=N)c32)cc1 (stereo not given)	-3%	?	-11	-7	1.8µM*
O=C(/C=C/c1ccc([N+](=O)[O-])cc1)N(c1ccccn1)C1CCCCC1	-18%	-2%	-10	1	30%[46.1 µM]
SMILES	AMA1-RON2 inh	Lassa entry inh	Shiga toxin inh	Cycloheximide cs	Marburg entry inh
COc1ccc(CCNC(=O)CN2C(=O)NC(Cc3c[nH]c4ccccc34)C2=O)cc1 (stereo not given)	5%	?	-5	6	27%[46.1 µM]
Cc1nn(-c2ccccc2)c2c1C(c1ccco1)C(C#N)=C(N)O2 (stereo not given)	-19%	11%	55*	40*	-13%
Cc1cc2nc(-c3ccc[nH]c3=O)n(Cc3ccc(F)cc3)c2cc1C	16%	-12%[46.1 µM]	23	12*	-12%[46.1 µM]
O=C(CSCc1ccccc1)N1CCN(c2ccc(F)cc2)CC1	-9%	5%	21	45*	1%
COc1cc(/C=C2\SC(=Nc3ccc(N4CCOCC4)cc3)N(C)C2=O)ccc1OC(C)C(=O)O (stereo not given)	-15%	25%	-11	-2	?
O=C1CN(C(=O)COc2ccccc2)CCN1	1%	/	-4	8	/
Cc1ccccc1-c1nnc(-c2ccc(Cl)cc2)o1	-1%	?	104*	58*	?
CCOc1ccc2nc(NC(=O)CS(=O)(=O)c3ccc(C)cc3)sc2c1	44%	?	20	25	13%
C=CCc1cccc([C@@H]2[C@@H](C)CC[C@H]3C(=O)N4[C@@H](c5cc(OC)c(OC)c(OC)c5)c5[nH]c6ccccc6c5C[C@H]4C(=O)N23)c1	/	?	-5	-3	-12%
CCc1nc2ccc(C(=O)N3CCN(C(=O)c4ccco4)CC3)cn2c1N(CC)CCOC	3%	/	/	/	/

Screening results from PubChem.
